Compound activity from PubChem BioAssay.
ATXN2 expr inh: inhibitors of ATXN2 expression | HEK-293 ATXN2-luciferase reporter, luminescence, 24 h | Potency, µM (doses to about 57 µM), without a hit: at the top dose activity change, negative = inhibition, actives largely listed as inhibitors | 0.72% of 360,000 active | AID 1745845; note: potency is the fitted concentration of half-maximal effect; % is set by controls: 0 for no effect and ±100 for the full control effect; nearly all actives have a fitted effect of over 55% in size
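qHTS (up to 57 uM final) was run with 24 h compound exposure of reporter cells at 37 °C. Each well was multiplexed: SteadyGlo luminescence measured ATXN2-luciferase expression after a fluorogenic Gly-Phe-AFC viability readout (25 uM final).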
S2 tox: cell viability loss in ATXN counter-screen; S2 cells (HEK-293 line with an ATXN2-luciferase reporter) viability, CellTiter-Fluor protease fluorescence, 24 h; Potency, µM (doses to about 56.7 µM), most hits filed as cytotoxic; 0.49% of 400,000 active; AID 651635; note: potency is the fitted concentration of half-maximal effect; nearly all actives have a fitted effect of over 40% in size
HepG2 tox: counter-screen for TGF-b inhibitors: cytotoxicity in HepG2 cells | 0.76% of 410,000 active | Potency, µM (series often up to 46.1 µM), without a hit: at the top dose activity change, negative = cytotoxicity, hits mostly cytotoxic | HepG2 CAGA-GFP viability, ATP luminescence, 18 h; note: potency is the fitted concentration of half-maximal effect
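HepG2 CAGA-GFP cells (1000/well, DMEM with 1% FBS) received compound, then TGF-beta at 500 pg/mL final, and were incubated 18 hours at 37 degrees C. Viability was read by CellTiter-Glo luminescence. Media-only wells were set as complete cell-killing and DMSO as no toxicity.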
TGFb SMAD3 inh: blocks TGF-b signaling | 1.2% of 410,000 active | HepG2 CAGA-GFP TGF-b/SMAD3 reporter, GFP fluorescence, 18 h; TGF-beta stimulated, 500 pg/mL final | Potency, µM (titrated, usually from 46.1 µM), for the others: top-dose activity, negative = inhibition, actives largely listed as inhibitors; note: potency is the fitted concentration of half-maximal effect; % is set by controls: 0 for no effect and ±100 for the full control effect; nearly all actives have a fitted effect of over 65% in size
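Read-out: total well GFP (ex488/em500-530) summed from mean per-cell fluorescence. Cells: HEPG2 CAGA-GFP, 1% FBS DMEM, 18 h at 37 degrees C with 500 pg/mL final TGF-beta. Unstimulated wells served as the full-inhibition control; stimulated DMSO wells = 0%.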
DRD3 agonist: D3 dopamine receptor (human) agonism; P35462; AID 652048; D3R DiscoveRx beta-arrestin cells, luminescence, 90 min; max activation, %; 0.58% of 410,000 active; in the data active = max activation above about 30%; note: 0% is about no effect
Target sequence (P35462 whole entry, looked up): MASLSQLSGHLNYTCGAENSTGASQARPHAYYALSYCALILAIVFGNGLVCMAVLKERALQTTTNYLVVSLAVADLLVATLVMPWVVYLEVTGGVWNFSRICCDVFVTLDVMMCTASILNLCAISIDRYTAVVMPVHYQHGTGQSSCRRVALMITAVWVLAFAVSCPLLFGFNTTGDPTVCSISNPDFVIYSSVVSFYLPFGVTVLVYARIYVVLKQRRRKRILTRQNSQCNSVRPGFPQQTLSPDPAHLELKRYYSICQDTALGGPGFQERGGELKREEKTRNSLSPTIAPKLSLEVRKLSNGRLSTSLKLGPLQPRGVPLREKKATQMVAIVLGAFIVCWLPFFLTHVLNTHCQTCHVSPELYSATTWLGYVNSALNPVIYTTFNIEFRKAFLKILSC
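Agonist-mode cell screen: cells plated at 1500/well and incubated overnight at 37 °C, then exposed to library compounds for 90 min at 37 °C. Detection reagent was added for 30–60 min at room temperature, and luminescence was read.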
DRD3 antagonist: D3 dopamine receptor (human) antagonism. P35462. D3R cells, DiscoveRx beta-arrestin luminescence, antagonist mode; active compounds read low. max response, negative = inhibition, %. 2.5% of 360,000 active. AID 652054; in the data active = max response below about -50%; inconclusive = no clear call, values can overlap the other calls; note: % is set by controls: 0 for no effect and ±100 for the full control effect
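Cells plated overnight at 1500 cells/well, then exposed to library compounds with dopamine controls for 90 minutes at 37 degrees C. DiscoveRx reagent added for 30–60 minutes at room temperature; luminescence read, quantitative HTS format.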
* hit, by the source's call; i = inactive; ? = inconclusive; · = not tested or not shown; ! = not active in a repeat. Shown are actives, neighbours in structure and some others; about 4.8% of the full set was active somewhere. Unless noted, calls come from the whole dose curve; as a rule, active = well fitted curve in the direction sought with a large enough effect; inconclusive = small, poorly fitted or top-dose-only effect, or another doubt; inactive = no such curve, though single readings can be large; an effect the other way counts as inactive or inconclusive.

SMILES	ATXN2 expr inh	S2 tox	HepG2 tox	TGFb SMAD3 inh	DRD3 agonist	DRD3 antagonist
COc1ccccc1NS(=O)(=O)c1ccc(O)c(C(=O)OCC(=O)N2c3ccccc3CC2C)c1 (stereo not given)	·	i	-26.6%	-11.1%	-20.4	-106.3*
Cc1c(C(=O)NCC(C)(C)N2CCOCC2)cnn1-c1nccc(-c2cccs2)n1	·	i	·	·	·	·
Cc1c(NC(=S)NC(=O)COc2ccccc2)c(=O)n(-c2ccccc2)n1C	-5.0%	i	-6.3%	-5.4%	2.5	1.9
CC(C)c1ccc(-c2nnn(Cc3nc4ccccc4s3)n2)cc1	15.6%	i	-15.5%	0.0%	-3.5	-72.0*
Cc1nc(C(=O)NNC(=O)c2ccccc2)c(C(F)(F)F)o1	-18.7%	i	-38.3%	0.0%	4.4	0.1
COC(=O)C=CC(=O)OC	11.9%	·	·	·	·	·
CCC(C)Sc1oc(-c2ccco2)nc1S(=O)(=O)c1ccc(Cl)cc1 (stereo not given)	-12.6%	i	-27.7%	-24.9%	-6.4	·
CCOc1ccccc1NC(=O)C1CCCN(S(=O)(=O)c2cccs2)C1 (stereo not given)	-18.4%	?	-5.8%	?	-6.9	·
COc1ccc(-c2cc(C)no2)cc1S(=O)(=O)Nc1c(C)cc(C)cc1C	·	·	-22.3%	0.0%	-8.7	·
Oc1ccccc1/C=N/NC(=S)NC1CC2CC1C1C=CCC21 (stereo not given)	-13.4%	?	17.8µM*	?	10.8	-8.8
Cc1ccc(CN2C(=O)C(CC(C)C)Nc3ncnc(N4CCN(c5ccccc5)CC4)c32)cc1 (stereo not given)	-17.5%	i	-20.5%	?	-13.5	-54.6*!
O=C(NCC1CCCO1)c1cccc(F)c1 (stereo not given)	0.2%	i	5.3%	-3.8%	3.6	14.8
COc1ccc(N=Cc2c(O)n(-c3cccc(C)n3)c(=O)c3ccccc23)cc1	-7.2%	?	-11.8%	-10.0%	1.6	2.5
CCN1CCN(c2cc(C)c3cc(NC(=S)NCCCN4CCc5ccccc5C4)ccc3n2)CC1	?	·	-42.0%	?	-20.2	-87.2*
COc1ccccc1N1CCN(CCCNC(=O)Nc2ccccc2C)CC1	1.5%	i	3.1%	-12.8%	-16.4	-27.1
CCOc1ccc(N2CC(c3nc4ccccc4n3CCCOc3ccccc3)CC2=O)cc1 (stereo not given)	?	·	-7.9%	11.2µM*	-0.9	·
COc1ccc(NC(=O)CN(C)CC(=O)Nc2ccc3c(c2)CCC3)cc1	-9.5%	i	-19.2%	-13.7%	-0.5	2.6
Cc1ccc2[nH]c(=O)c(N3CCOCC3)c(-c3ccccc3)c2c1	3.4%	i	-11.7%	-7.2%	32.8*	30.2
Cc1ccc2nc(SCC(=O)Nc3cccc([N+](=O)[O-])c3)[nH]c2c1	-15.4%	i	-22.6%	?	-17.5	-52.1*
CC1CCN(C(=O)c2ccc3c(c2)N(Cc2ccccc2F)C(=O)c2ccccc2S3(=O)=O)CC1	-5.5%	i	-2.4%	?	1.4	·
COc1ccc(C(=O)N2CCN(c3ccccc3OC)CC2)cc1	-17.3%	i	-15.2%	-22.6%	-1.4	4.7
COc1ccc(C(CNC(=O)c2cccc(S(=O)(=O)Nc3ccc(C)cc3)c2)N2CCCCC2)cc1 (stereo not given)	2.1%	i	-19.4%	8.1%	-32.7	-63.9*
O=C(NCc1ccccc1Cl)c1ccc(-n2cnc3cccnc32)cc1	-3.8%	i	-5.8%	17.7%	-3.4	·
CCCC(=O)NC(c1ccc(C(C)C)cc1)c1ccc2cccnc2c1O (stereo not given)	?	i	-30.3%	-26.1%	27.3	-24.9
CC(C)c1ccc(NC(=O)c2ccc(=O)n(Cc3ccccc3)c2)cc1	?	?	-17.2%	?	-0.4	·
SMILES	ATXN2 expr inh	S2 tox	HepG2 tox	TGFb SMAD3 inh	DRD3 agonist	DRD3 antagonist
COc1ccc(CCNC(=O)CCCn2c(=O)c3ccccc3n(CC(=O)Nc3cccc(C)c3)c2=O)cc1OC	-35.1%	?	-19.4%	?	0.5	·
Cc1cc(C)nc(Nc2nc(C(N)Cc3ccc(F)cc3)cs2)n1 (stereo not given)	-24.0%	?	12.6µM*	?	5.9	0.0
CCOC(=O)C1=NOC2(C1)C(=O)Nc1ccc(OC(F)(F)F)cc12 (stereo not given)	?	·	·	·	-1.6	-87.2*
O=C(CSc1ccc(Cl)cc1)c1ccco1	8.5%	i	-20.5%	-17.6%	-14.5	-74.4*
Cc1cccc2nc(-c3ccccn3)c(Nc3ccc(F)cc3)n12	17.8µM*	·	-52.7%	?	-33.8	·
CC1=C(CC[C@@H](C)CO)OC2CC3C4CCC5CC(O)CCC5(C)C4CC(=O)C3(C)C12 (stereo not given in full)	25.1µM*	?	-24.8%	1.6%	24.8	91.8
CC1=C(C(=O)N(C(C)C)C(C)C)CC(CC(=O)NCCCCc2ccccc2)C(=O)N1Cc1ccc(C(C)(C)C)cc1 (stereo not given)	?	?	17.8µM*	11.2µM*	-7.9	0.0
COc1ccc(-n2c(-c3ccc(C)cc3)cc3c2CC(C)(C)CC3=O)c(OC)c1	-19.5%	?	-100.1%	?	3.4	·
COc1ccc(C(CNC(=O)c2cccc(S(=O)(=O)N(C)c3ccccc3)c2)N2CCCC2)cc1 (stereo not given)	-19.0%	i	-32.0%	-6.8%	-24.7	-66.0*
Cc1cccc(CSc2cn(CC(=O)N3CCCC3)c3ccccc23)c1	·	·	-44.3%	?	-5.7	·
CC(CN1CCCCC1)OC(=O)c1ccc2c(c1)OCO2 (stereo not given)	10.1%	i	10.8%	17.3%	-17.8	-15.4
COc1cccc(-c2nc(-c3ccccc3)no2)c1	82.7%	i	-20.1%	-14.0%	-0.4	18.5
O=C1CC(/C=C/c2ccc(Cl)cc2)=Nc2ccccc2N1	-19.7%	?	-41.5%	11.2µM*	-9.3	?
COC(=O)C(=Cc1ccccc1[N+](=O)[O-])C(=O)OC	·	15.8µM*	-41.3%	?	-5.7	-57.8*
CCOc1ccc(S(=O)(=O)Nc2cccc(C(=O)NCC(c3ccc(OC)cc3)N3CCOCC3)c2)cc1 (stereo not given)	1.3%	i	-22.3%	-2.1%	-12.5	-24.5
